Data taken from PubChem BioAssay AID1985 (Southern Research Specialized Biocontainment Screening …, 2009).
In all, about 2,300 compounds went through this assay and about 1,000 (43%) were called active. The rule behind the calls is not given here. So high a share suggests a set chosen from earlier hits. Some of the results follow. Measured potencies and affinities stand elsewhere.

Experiment: modified counter assay using GFP fluorescence, PhoP regulon inhibitor project, dose response (AID 1985)
Conditions: S. Typhi, 4 h; series mostly up to 150 µM; inhibition: at the top concentration

Structure (SMILES)	inhibition
O=C(O)CC/C(=C\c1ccccc1[N+](=O)[O-])c1nc2ccccc2s1	-10.3% (inactive)
O=C(OCc1nc2ccccc2s1)c1ccco1	-20.7% (inactive)
O=C1CCCC(=O)N1c1ccc(N2CCOCC2)c([N+](=O)[O-])c1	8.04% (inactive)
CCn1cc(C(=O)NCCc2ccccc2)c(=O)c2cc(F)c(N3CCN(C)CC3)cc21	27.2% (inactive)
CN(C)CCN1C(=O)C(O)=C(C(=O)c2cc3ccccc3o2)C1c1ccccn1 (stereo not given)	-2.92% (inactive)
O=C(Cn1nc(Cc2ccncc2)c2ccccc2c1=O)Nc1cccnc1Cl	-17.7% (inactive)
COc1ccc(N(CCCN2C(=O)c3cccc4cccc(c34)C2=O)C(=O)c2cccnc2)cc1	-14.9% (inactive)
O=C(c1ccco1)N1CCCN(Cc2nc(-c3ccc4c(c3)OCO4)no2)CC1	4.01% (inactive)
O=C(NCc1ccc2c(c1)OCO2)c1ccc2c(c1)C(=O)N(Cc1cccnc1)C2=O	21.3% (inactive)
C1CCC(n2nnnc2CN2CCN(C3CCCC3)CC2)CC1	-7.1% (inactive)
CCN(CC)CCOC(=O)c1ccc(N/C=C(/C#N)c2nc(-c3ccc(OC)c(OC)c3)cs2)cc1	-34.1% (inactive)
Cc1ccc(-n2ncc3c(=O)[nH]cnc32)c(C)c1	-5.17% (inactive)
O=C(Nc1cccc(OCC(=O)N2CCOCC2)c1)c1cccc([N+](=O)[O-])c1	-2.28% (inactive)
N/C(=N\OC(=O)N1CCOCC1)c1ccccc1	35% (inactive)
O=C1c2ccccc2C(=O)C1(CO)c1ccc(OC(F)F)cc1	-10.3% (inactive)
Cc1nnc(SCC(=O)Nc2cc(S(=O)(=O)N3CCCC3)ccc2Cl)s1	-10.1% (inactive)
COc1ccc(C)cc1S(=O)(=O)N1CCCC(C(=O)NCC2CCCO2)C1 (stereo not given)	-6.63% (inactive)
COC(=O)C1=C(C(=O)OC)SC(=C2C(=S)C(C)(C)N(C(=O)C3CC3)c3ccccc32)S1	-28.7% (inactive)
O=C(NCC1CC1)Nc1cccs1	37.6% (inactive)
CC(C)(C)NC(=O)NC(=O)COC(=O)CCC1CCCC1	4.5% (inactive)
Cc1c(C(=O)O)oc2c3c(ccc12)OCCO3	29% (inactive)
c1ccc(CNc2nc(N3CCN(Cc4ccccc4)CC3)nc3ccccc23)cc1	34.2% (inactive)

Structure (SMILES)	inhibition
CC(Nc1nc(N2CCCCC2)nc2ccccc12)c1ccccc1 (stereo not given)	30.2% (inactive)
COc1ccc(C(CC(=O)O)NC(=O)C2CCCCC2)cc1 (stereo not given)	13% (inactive)
COc1ccc(N2CCN(C(CNC(=O)c3ccc4c(c3)OCO4)c3ccco3)CC2)cc1 (stereo not given)	16.9% (inactive)
CCCOc1ccc(-c2cn3ccccc3n2)cc1	28.7% (inactive)
COC(=O)c1ccc(NC(=O)c2ccccc2N(C)S(=O)(=O)c2ccccc2)cc1	5.7% (inactive)
Cc1cccc(N2CCN(C(=O)CCN3C(=S)NC(C)(C)CC3C)CC2)c1C (stereo not given)	-23.3% (inactive)
CC(C)OCCCn1c(=S)[nH]c2cc3c(cc2c1=O)OCO3	5.66% (inactive)
O=C(NCc1ccccn1)c1nc(Cn2ccc([N+](=O)[O-])n2)no1	34% (inactive)
CC(C)c1ccc(N(C(=O)C(F)(F)F)C(C(=O)NC2CCCCC2)c2ccncc2)cc1 (stereo not given)	13.1% (inactive)
O=C(CN1CCCC1)Nc1ccc(-c2nc3cc(NC(=O)CN4CCCC4)ccc3o2)cc1	9.55% (inactive)
CC(=O)c1c(N2CCN(c3cccc(Cl)c3)CC2)nc(=S)n(-c2ccccc2)c1C	-26.7% (inactive)
COc1cccc(NC(=O)CSc2nncn2-c2ccccn2)c1	-8.62% (inactive)
COc1ccc(Nc2nc(-c3ccccc3)nc3ccccc23)cc1S(=O)(=O)N1CCOCC1	4.27% (inactive)
COc1ccc(OC)c(CCNC(=O)CS(=O)(=O)Cc2nc(-c3ccccc3C)oc2C)c1	0.83% (inactive)
COC(=O)c1ccc(Cn2c(O)c(N=NC(N)=S)c3ccccc32)o1	-17.6% (inactive)
c1ccc(CSc2ccc(-c3cccs3)nn2)nc1	1.12% (inactive)
Cc1ccc2[nH]cc(CCNC(=O)c3cccnc3)c2c1	-25.4% (inactive)
CCc1nnc(NC(=O)c2ccc(S(C)(=O)=O)cc2)s1	5.26% (inactive)
COc1ccc(-c2csc(N)n2)cc1F	-20.7% (inactive)
O=C(Nc1ccc(Cc2ccncc2)cc1)c1cccs1	4.58% (inactive)
Nc1nc(SCC(=O)N2CCCC2)[nH]c(=O)c1NC(=O)c1cccs1	18.5% (inactive)
Cc1cc(C)cc(NC(=O)CSc2nnc(CNC(=O)c3cccs3)o2)c1	-6.33% (inactive)

Structure (SMILES)	inhibition
Cc1ccc(NC(=O)OCc2cccs2)cc1	13.1% (inactive)
CC(C)(C)n1nc2c(c1NC(=O)c1cccs1)CS(=O)C2 (stereo not given)	-9.23% (inactive)
CCc1ccc2c(c1)CCCN2C(=O)c1ccccc1C(=O)O	-6.15% (inactive)
CC1Cc2ccccc2N1S(=O)(=O)c1cccc(C(=O)N2CC(=O)Nc3ccccc32)c1 (stereo not given)	-7.55% (inactive)
Cc1noc(C)c1CCC(=O)N1CCCC(CCC(=O)NCc2ccc(F)c(F)c2)C1 (stereo not given)	-6.11% (inactive)
COc1ccc(NS(=O)(=O)c2cc(NC(=O)c3ccc(C)s3)ccc2N2CCOCC2)cc1	17% (inactive)
CCCC(=O)c1c(NC)cc(C)oc1=O	-13.9% (inactive)
CCOC(=O)C1=C(O)c2ccccc2C(=O)/C1=C\c1ccc(C)cc1	29% (inactive)
CCOc1cc(C2NC(=O)N(C)C(C)=C2[N+](=O)[O-])ccc1OC(C)=O (stereo not given)	11.2% (inactive)
CCNc1nc(N)nc(Oc2ccc(OCCOc3ccc(Cl)cc3Cl)nn2)n1	-6.34% (inactive)
CCc1nc(N)nc(N)c1-c1ccc(Cl)cc1	13.8% (inactive)
NCCCCCc1nnc(SCc2ccc(Cl)cc2Cl)o1	3.7% (inactive)
COc1ccc(C2C(C#N)=C(N)Oc3n[nH]c(C)c32)cc1CSc1ccccn1 (stereo not given)	-16% (inactive)
COc1ccc(CCNC2CCCCC2)cc1	-18.6% (inactive)
COc1ccc(OCC(=O)Nc2ccc3c(c2)nc(CCN2CCC(C)CC2)n3C)cc1	-9.84% (inactive)
CCOC(=O)c1cccc(NC(=O)C2CCC(CNc3c(N4CCOCC4)c(=O)c3=O)CC2)c1 (stereo not given)	-8.32% (inactive)
Cc1ccc(-c2c(C)n([O-])c3c([n+]2=O)CCCC3)o1	-18.5% (inactive)
O=C(CCNC(=O)c1ccco1)Nc1cccc(Br)c1	16.5% (inactive)
O=C(CSc1ccc(Cl)cc1)c1ccco1	20.1% (inactive)
c1ccc2c(c1)OC(CCCN1CCCCC1)c1ccccc1S2 (stereo not given)	30.4% (inactive)
Cc1cc(Cl)ccc1OCCCC(=O)N1CCCc2ccccc21	-29.3% (inactive)
CSc1ccc2c(c1)N(CCC1CCCCN1C)c1ccccc1S2 (stereo not given)	5.05% (inactive)

Structure (SMILES)	inhibition
OCCN1CCN(CCCN2c3ccccc3Sc3ccc(C(F)(F)F)cc32)CC1	-10.2% (inactive)
c1ccc(-c2nc(NC3CC3)nc(-n3ccnc3)n2)cc1	-12.8% (inactive)
COc1ccc(C2C(C(=O)NCc3cccnc3)c3ccccc3C(=O)N2C)cc1OC (stereo not given)	3.91% (inactive)
N#Cc1nc(Cc2ccccc2)oc1NCCN1CCOCC1	-6.3% (inactive)
c1ccc2cc3c(NCCN4CCOCC4)ccnc3cc2c1	19.5% (inactive)
COC(=O)c1ccc(CSc2nc3ccccc3c(=O)n2-c2ccc(OC)c(OC)c2)o1	-15% (inactive)
Cc1c(/C=N/NC(=O)c2ccc3c(c2)OCO3)cnn1C	25.8% (inactive)
COc1ccc(C(=O)O/N=C2\C(=O)N(C)c3ccccc32)cc1	-13.2% (inactive)
O=C(Nc1ccc(N2CCOCC2)cc1)C1CCN(S(=O)(=O)c2ccccc2F)CC1	-6.74% (inactive)
CCc1cccc2c(C=C(C#N)C#N)cn(CC(=O)N3CCCCCC3)c12	-17.9% (inactive)
CCOC(=O)c1ccc(S(=O)(=O)N2CCN(CCC#N)CC2)cc1	-10.8% (inactive)
CC(=O)NCc1ccc(C(=O)CCl)cc1	1.2% (inactive)
CN(C)[C@@H]1C(=O)C(C(N)=O)=C(O)[C@@]2(O)C(=O)C3=C(O)c4c(O)cccc4[C@@](C)(O)C3[C@H](O)C12 (stereo not given in full)	2.33% (inactive)
O=C1c2c(O)ccc(O)c2C(=O)c2c(NCCNCCO)ccc(NCCNCCO)c21	38.5% (inactive)
C[C@@H](NC(=O)/C(C#N)=C/c1ccc(O)c(O)c1)c1ccccc1	-28.2% (inactive)
Cc1nc2cc(C(=O)N3CCC4(CC3)OCCO4)ccc2n1-c1cccc(F)c1	-4.73% (inactive)
COC(=O)C1=C(C)N(CC2CC2)C(=O)N[C@H]1c1ccc(Br)cc1	0.52% (inactive)
COC(=O)C1=C(C)N(Cc2ccco2)C(=O)N[C@H]1c1ccc(Br)cc1	-13.2% (inactive)
COc1ccc(CC(=O)N(Cc2cc3cc(OC)ccc3[nH]c2=O)C(C)C)cc1	-10.2% (inactive)
COc1ccc2c(C(=O)CN(C)C3CCCCC3)c[nH]c2c1	39.5% (inactive)
COC(=O)NNS(=O)(=O)c1ccc(C)cc1	36.3% (inactive)
Cc1cc([N+](=O)[O-])nn1CC(=O)Nc1cccc2nonc12	2.77% (inactive)

Structure (SMILES)	inhibition
N#CCC(=O)N/N=C/c1ccccc1Cl	-14.5% (inactive)
Cc1[nH]nc2c1C1(CCC3(CC1)OCCO3)C(C#N)=C(N)O2	6.35% (inactive)
NC(=O)COc1c(-c2ccco2)oc2ccccc2c1=O	-8.6% (inactive)
COc1ccc(-c2noc(CCC(=O)Nc3cccc(C)c3)n2)cc1	25% (inactive)
O=C(NNC(=O)c1cccs1)c1ccc2ccccc2c1	-18.4% (inactive)
COc1ccc(-c2nc3ccc(C(=O)NCC(OC)OC)cc3nc2-c2ccc(OC)cc2)cc1	2.72% (inactive)
COC(=O)c1ccc(NC(=S)NNC(=O)c2ccccc2)cc1	35.6% (inactive)
CCOC(=O)c1cccc(NC(=O)c2cccs2)c1	19.6% (inactive)
CCCOc1ccc(C2C(C(=O)c3ccc(C)o3)=C(O)C(=O)N2CCCn2ccnc2)cc1 (stereo not given)	4.33% (inactive)
Clc1ccc(-c2cc(C3CCNCC3)[nH]n2)c(Cl)c1	-27.2% (inactive)
C=CCn1c(C)c(C(C)=O)c(SC)nc1=S	-11.3% (inactive)
COc1ccc(CNC(=O)C(c2cccs2)N(C(=O)c2csnn2)C2CC2)cc1 (stereo not given)	-9.9% (inactive)
COCCN1C(=O)C(=O)/C(=C(/O)c2cccc(OC)c2)C1c1ccncc1 (stereo not given)	-8.54% (inactive)
CCC1(CC)C(=O)NC(=O)NC1=Nc1cccc(OC)c1	-25.7% (inactive)
CCC(=O)c1ccc(OCC(O)CNCCc2ccc(Cl)cc2)cc1 (stereo not given)	-30.2% (inactive)
Cn1c(=O)cc(SCC(=O)N2CCN(C3CCCCC3)CC2)c2ccccc21	-10.2% (inactive)
Cn1c(C(O)c2ccccc2F)nc(Cl)c1Cl (stereo not given)	-12.8% (inactive)
CSc1ccccc1NC(=O)CN1CCCCC1C (stereo not given)	-26.6% (inactive)
CNS(=O)(=O)c1cccc(C(=O)OCc2cc(=O)oc3c(C)c(O)ccc23)c1	-1.66% (inactive)
O=C(N/N=C/c1ccc(F)c(F)c1)c1cc2c(s1)-c1ccccc1CC2	11.7% (inactive)
CC(C)(C)Nc1nc(-c2ccccn2)nc2ccccc12	-0.17% (inactive)
CC(C)(C)NC(=O)/C=C/c1ccc(C(F)(F)F)cc1	0.75% (inactive)
